About 83,000 compounds went through this panel and 20% of them were active in at least one assay; those are over-represented in the sample as a whole.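 A percent growth of 40 corresponds to 60% growth inhibition; 0 means no net growth; -100 means all cells died. Active threshold: below 10.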 Values without a mark were called inactive. Active and inactive are the calls of the source.
These compounds were tested on PC-3 prostate (assay: NCI-60 one-dose screen, 48 h (100 = growth as untreated, 0 = no growth, -100 = all killed)). Conditions: 10 µM unless noted.
Experimental: Growth inhibition of the PC-3 human tumor cell line is measured as a screen for anti-cancer activity. Cells are grown in 96 well plates and exposed to the test compound for 48 hours. Compounds are tested at a single concentration, which is 10^-5 M for most compounds. The reported endpoint is percent growth (GI% or GIPRCNT), where numbers from 0 - 100% represent growth inhibition, and numbers from -100% - 0 represent cell death. For example, a value of 40 represents 60% growth inhibition. A value of 0 means no net growth occurred over the course of the experiment. A value of -40 indicates 40% of cells at the beginning of the experiment died by the end of the experiment. A value of -100 means all cells are dead at the end of the experiment.
NCI-60 Human Tumor Cell Lines Screen was performed using the standard one-dose NCI protocol, which is described in more detail at https://dtp.cancer.gov/discovery_development/nci-60/default.htm.
Compounds with GIPRCNT values below 10 were considered active. Activity score was based on GIPRCNT using the following formula: […]
Score is 0 for GIPRCNT values of 100 or above, 50 for GIPRCNT values of 0, and 100 for GIPRCNT values of -100.

Q: `O=C1Nc2ccc(F)cc2/C1=C\c1c(-c2ccccc2)nc2ccccn12` was tested. Which growth did it give?
A: 67.5%

Q: `C[C@H]1[C@H]2[C@H]3CC[C@@H]4[C@@]5(C)CC[C@H](O)C(C)(C)[C@@H]5CC[C@@]4(C)[C@]3(C)CC[C@]23CO[C@]1(C)[C@@H](C(=O)/C=C\c1ccco1)C3` was tested. Which growth did it give?
A: 92.7%

Q: For `C=C1C(=O)O[C@H]2[C@H]1CC/C(COC(=O)NCc1c[nH]c3ccc(Br)cc13)=C\CC[C@@]1(C)O[C@@H]21`, which growth is on record?
A: 15.4%

Q: How did the growth turn out when `CNC(=O)c1cccc(Cn2nc(C)c(NC(=O)c3ccc(COc4ccc(C(F)(F)F)cc4C)cc3)c2C)n1` was run?
A: 34.6%

Q: `CCCCCCNC(=O)Nc1ccc2cc3ccc(NC(=O)NCCCCCC)cc3nc2c1` was tested. Which growth did it give?
A: 21.5%

Q: `O=C1c2ccc3c4c(ccc(c24)C(=O)N1CCCNCc1ccccc1)C(=O)N(CCCNCc1ccccc1)C3=O` was tested. Which growth did it give?
A: -65.4% (active)

Q: For `COc1cc(/C(C)=C(\c2ccc(Cl)cc2)c2ccc(OCCN(C)C)cc2)ccc1F`, which growth is on record?
A: 58.1%

Q: With `COc1ccc(C/C(C)=C(/c2ccc(OCCCN(C)C)cc2)c2ccc(OC(C)=O)cc2)cc1` as the compound, how does the growth read?
A: 79.3%

Q: For `COC(=O)/C=C1\S/C(=N\NC(=O)c2cc3ccc2/C=C\c2ccc(cc2)/C=C\3)N(Cc2ccccc2)C1=O`, which growth is on record?
A: 17.8%

Q: For `OCc1cnccc1NCCCOc1ccccc1`, which growth is on record?
A: 96%

Q: How did the growth turn out when `O=C(/C=C/c1ccc(Cl)cc1)c1ccc(NC(=O)N2CCN(c3cc4c(cc3F)c(=O)c(C(=O)O)cn4C3CC3)CC2)cc1` was run?
A: 97.7%

Q: Which growth does the source give for `O=C1C=CC(=O)N1c1cccc(Cl)c1` here?
A: 89.2%

Q: For `N#Cc1c(NCc2ccccc2I)sc2c1CCCCC2`, which growth is on record?
A: 98.8%

Q: How did the growth turn out when `CCCCCCCCO/N=C\c1c2c(O)c3c(O)c(C)c4c(c3c1O)C(=O)C(C)(O/C=C\C(OC)C(C)C(OC(C)=O)C(C)C(O)C(C)C(O)C(C)/C=C\C=C(\C)C(=O)N2)O4` (stereo not given) was run?
A: 13.1%

Q: Which growth does the source give for `CCNC(=O)Oc1ccc(/C(=C(\C)c2ccccc2)c2ccc(OCCN(CC)CC)cc2)cc1` here?
A: 70.8%

Q: `COc1ccc(C(=O)C2C(C#N)C(C#N)C3c4ccccc4C=CN23)cc1` (stereo not given) was tested. Which growth did it give?
A: 84.7%

Q: `COc1ccc2[nH]c(O)c(/C=c3/cc4c(c(-c5ccc(F)cc5)n3)=Nc3ccccc3-4)c2c1` was tested. Which growth did it give?
A: 85%

Q: With `C/C(=N\NC(=O)CSc1nc2ccccc2c(=O)n1Cc1ccc(S(N)(=O)=O)cc1)c1ccc(F)cc1` as the compound, how does the growth read?
A: 102%

Q: `Cc1nn(-c2ccccc2)c(Cl)c1/C=N\N=c1/sc2ccccc2n1C` was tested. Which growth did it give?
A: 89.5%

Q: Which growth does the source give for `Nc1n[nH]c2cccc(C#Cc3cccc(C(=O)Nc4cc(CN5CCOCC5)cc(C(F)(F)F)c4)c3)c12` here?
A: 36.9%

Q: For `CC(=O)c1ccc(NS(=O)(=O)c2cccc(C(=O)Nc3ccc(Br)cc3)c2)cc1`, which growth is on record?
A: 60.4% [25 µM]

Q: `O=C(NO)c1ccc(-n2nc(-c3ccccc3)c3ccccc32)cc1` was tested. Which growth did it give?
A: 46.7%

Q: With `c1ccc(Cn2cnc3ccc(-c4nc(-c5ccc6c(c5)ncn6C5CCCCC5)cn5ccnc45)cc32)cc1` as the compound, how does the growth read?
A: -39.5% (active)

Q: For `CC1(C)CC[C@]2(C(=O)O)CC[C@]3(C)C(=CC[C@@H]4[C@@]5(C)Cc6c([nH]c7ccccc67)C(C)(C)[C@@H]5CC[C@]43C)[C@@H]2C1`, which growth is on record?
A: 42.7%

Q: How did the growth turn out when `C=CCN1C(=O)/C(=C/C(=O)OC)S/C1=N\NC(=O)c1cc2ccc1/C=C\c1ccc(cc1)/C=C\2` was run?
A: 48.4%

Q: `CCc1ccc(CNc2ccc(N3CCOCC3)c(C(=O)O)c2)cc1` was tested. Which growth did it give?
A: 106%

Q: `O=C(CCN1CCCC1)Nc1ccc2c(NCCc3ccccc3)c3ccccc3nc2c1` was tested. Which growth did it give?
A: -36% (active)

Q: How did the growth turn out when `O=C(C[n+]1cccc2ccccc21)c1ccc(O)c(O)c1` was run?
A: 69.9%

Q: For `CC(=O)Oc1ccc(/C=N/NC(N)=S)nc1`, which growth is on record?
A: 81%

Q: Which growth does the source give for `CCN(c1ccccc1)S(=O)(=O)c1cc([N+](=O)[O-])ccc1Cl` here?
A: 76.8%

Q: `Cc1ccc(C(=O)/C(=C\c2ccc([N+](=O)[O-])cc2)S(=O)Cc2ccc(F)cc2)cc1` (stereo not given) was tested. Which growth did it give?
A: -0.882% (active)

Q: How did the growth turn out when `C#CCNC(=O)[C@]1(C)CC[C@]2(C)CC[C@@H]3C(=CC[C@H]4[C@@]3(C)CC[C@H]3C(C)(C)C(=O)CC[C@]43C)[C@@H]2C1` was run?
A: 64.6%

Q: For `Cc1nc(N)nc(N[C@@H](C)c2nc3cccc(NCc4ccc(C(=O)NO)cc4)c3c(=O)n2-c2ccccc2)n1`, which growth is on record?
A: 88%

Q: How did the growth turn out when `Cc1nn(-c2ccccc2)c(Oc2c(Cl)cccc2Cl)c1/C=N/N=c1\sc2ccccc2n1C` was run?
A: 44.1%

Q: `COc1cc(/C=C\c2cc(/C=C\c3ccc(O)c(OC)c3)n(C(=O)COc3ccccc3)n2)ccc1O` was tested. Which growth did it give?
A: 8.49% (active)

Q: How did the growth turn out when `COc1cc(C2C3=C(COC3=O)N(CCO)c3cc4c(cc32)OCO4)cc(OC)c1OC` (stereo not given) was run?
A: 19.6%

Q: For `O=C(CCN1CCCC1)Nc1ccc2c(NCCCCc3ccccc3)c3ccccc3nc2c1`, which growth is on record?
A: -56.8% (active)

Q: How did the growth turn out when `COc1ccc(-c2[nH][nH]c(=O)c2-c2nc3ccccc3s2)cc1` was run?
A: 102%

Q: For `COc1ccc(/C=C2\Oc3cc(OCCCN4CCCCC4)ccc3C2=O)cc1OC`, which growth is on record?
A: 79.6%

Q: With `CCCCCN1C=C/C(=C\C(=O)n2ccc3ccccc32)c2ccccc21` as the compound, how does the growth read?
A: 85.3%

From PubChem BioAssay (NCI)
